The test concerns Trypanosoma brucei. In words: Trypanosoma brucei 72 hour study. The test is classed as functional, organism-based. Details: scale not given: in the data most compounds retested in dose-response had high values.

In all, about 66,000 compounds went through this assay and about 960 (1.5%) showed an effect of 50% or more. The entries come from a sample that favours strong results as a whole.

As for `CN(C)CCCN(Cc1cnn(C)c1)Cc1ccco1.O=C(O)CC(O)(CC(=O)O)C(=O)O`, for the setting “30.3 µM, […]”, the “Percent Effect” value was -23.52%.

For `O=C(O)C(F)(F)F.O=C(O)C(F)(F)F.c1cncc(CN2Cc3nccn3CC(Cn3cccn3)C2)c1` (stereo not given), the “Percent Effect” value (30.3 µM, […]) is -81.67%.

With `Cc1cc(-c2cnc(N3CCSCC3)nc2C(C)C)on1`, the “Percent Effect” value (30.3 µM, […]) is -15.33%.

Turning to `Cc1noc(C)c1CN1CCOCC12CCN(c1cnccn1)CC2.O=C(O)C(F)(F)F`, the “Percent Effect” value (30.3 µM, […]) was -24.7%.

Regarding `Cc1ccccc1NC(=O)Nc1cc(N2CCCC2)ncn1`, where the note is “30.3 µM, […]”, the “Percent Effect” value was -35.39%.

As to `Cc1nc(C)c(C(=O)Nc2cc(N3CCC(C)CC3)ncn2)s1`, under “30.3 µM, […]”, the “Percent Effect” value is -16.43%.

Regarding `CC1CCN(c2cc(NC(=O)C3CC3)ncn2)CC1`, the “Percent Effect” value (30.3 µM, […]) came to 71.79%.

Consider `COc1ccc(-c2csc3c2c(N)nc(=O)n3CCCN(C)C)cc1`, for which the “Percent Effect” value (30 µM, 30.03 µM) is on record as -33.83%.

In the case of `CN(C)C(=O)C1CCN(Cc2csc(C(C)(C)C)n2)CC1`, the “Percent Effect” value (10 µM) is listed as -5.321%.

In the case of `CCCNC(=O)C1CCN(Cc2csc(C(C)(C)C)n2)CC1`, the “Percent Effect” value (30 µM, 30.03 µM) was -44.58%.

For the compound `CCOC(=O)C1CCN(Cc2csc(C(C)(C)C)n2)CC1`, the “Percent Effect” value (30 µM, 30.03 µM) amounted to 96.9%.

Consider `O=C(Nc1nccs1)C1CCCN1Cc1ccccn1` (stereo not given), for which, where the note is “30.3 µM, […]”, the “Percent Effect” value is given as 98.2%.

In the case of `CCNc1ccnc(CN2CCCC2C(=O)Nc2nccs2)c1` (stereo not given), the “Percent Effect” value (30.3 µM, […]) is reported as 28.37%.

`CC(=O)Nc1cccc(CN2CCCC2C(=O)Nc2nccs2)c1` (stereo not given): the “Percent Effect” value (30.3 µM, […]) is -3.044%.

For the compound `O=C(NC[C@]12COC[C@H]1CN(Cc1cccs1)C2)c1ccsc1.O=C(O)C(F)(F)F`, the “Percent Effect” value (30 µM, 30.03 µM) was determined as 48.3%.

With `O=C(O)C(F)(F)F.c1csc(CN2CCn3c(Cn4cncn4)cnc3C2)c1`, the “Percent Effect” value (30.3 µM, […]) was -144.4%.

Consider `CC1=N[C@@]2(CC[C@@H]3CN(CC4CC4)C[C@@H]32)C(=O)N1CC1CC1.O=C(O)C(F)(F)F`, for which the “Percent Effect” value (30.3 µM, […]) is reported as -38.25%.

Take `Cc1cnn(CCNCc2nnc(-c3occc3C)o2)c1`: the “Percent Effect” value (10 µM) is on record as -38.66%.

Consider `CC(C)N1CCC2(CCCN(c3nccc(C(F)(F)F)n3)C2)CC1.O=C(O)C(F)(F)F`, for which, under “30.3 µM, […]”, the “Percent Effect” value stood at 63.32%.

Consider `Cc1ccc(CN2CCC3(C2)C(=O)N(CC2CC2)c2ccccc23)s1.O=C(O)C(F)(F)F` (stereo not given), for which, under “30.3 µM, […]”, the “Percent Effect” value turned out to be 92.57%.

Turning to `O=C(O)C(F)(F)F.O=C(O)C(F)(F)F.c1cnc(N2CCCC3(CCN(c4ncccn4)C3)C2)nc1` (stereo not given), the “Percent Effect” value (30 µM, 30.03 µM) was -31.26%.

As to `O=C(O)C(F)(F)F.c1cnc(N2CCC3(CCN(CC4CCOC4)CC3)C2)nc1` (stereo not given), for the setting “30 µM, 30.03 µM”, the “Percent Effect” value is given as -13.94%.

For `O=C(O)C(F)(F)F.O=C1CC2(CCN(CC3CCOC3)CC2)c2ccccc2N1CC1CC1` (stereo not given), the “Percent Effect” value (30.3 µM, […]) was -4.569%.

For the compound `CN1CCC2(CCCN(c3nccc(C(F)(F)F)n3)C2)CC1.O=C(O)C(F)(F)F`, where the note is “30.3 µM, […]”, the “Percent Effect” value was 3.781%.

Turning to `O=C(O)C(F)(F)F.O=C(O)C(F)(F)F.c1cnc(N2CCC3(CCN(CC4CCOC4)CC3)CC2)nc1` (stereo not given), the “Percent Effect” value (30 µM, 30.03 µM) is on record as -26.62%.

With `Cc1ccc(CN2CCC3(C2)C(=O)N(CC(N)=O)c2ccccc23)s1` (stereo not given), the “Percent Effect” value (30 µM, 30.03 µM) is on record as -6.982%.

As to `O=C(O)C(F)(F)F.O=C(O)C(F)(F)F.OCCN1CC2(CCN(CC3CC3)CC2)c2ccccc21`, where the note is “30 µM, 30.03 µM”, the “Percent Effect” value is 101.2%.

As for `CC(C)CN1C(=O)C2(CCN(CC3CCOCC3)C2)c2ccccc21.O=C(O)C(F)(F)F` (stereo not given), the “Percent Effect” value (30.3 µM, […]) was -1.145%.

For the compound `O=C(O)C(F)(F)F.c1cnc(N2CCCC3(CCN(CC4CCOC4)CC3)C2)nc1` (stereo not given), the “Percent Effect” value (30 µM, 30.03 µM) stood at 56.13%.

Take `O=C(O)C(F)(F)F.c1cnc(N2CC3(CCN(CC4CCOC4)CC3)c3ccccc32)nc1` (stereo not given): the “Percent Effect” value (30 µM, 30.03 µM) was -50.98%.

Source of the values: ChEMBL document CHEMBL3988442, “University of Dundee, Small-Polar-MMV Screening Library” (2021).
